Test results reported in PubChem BioAssay AID2315 (National Center for Advancing Translational Sciences (NCATS), 2010).
Out of some 290,000 compounds screened, about 27,000 (9.3%) were called active. Rule as the data show it: active = inhibition mostly above about 28% (no sharp cut-off); inactive = mostly below about 43%. The entries come from a sample that favours actives as a whole.

Test: A qHTS for Small Molecule Inhibitors of Shiga Toxin; also: 0% is about no effect
Conditions: Vero cells, Shiga toxin protein synthesis inhibition reporter; at 38.7 µM, stronger effect = higher value

Which inhibition does the source give for `CCc1c(C)nc2cc(C)[nH]n2c1=O` here?
The inhibition was 0.52% (inactive).

Which inhibition does the source give for `CSCc1cc(N(C)C)nc(SCc2ccc(Cl)cc2Cl)n1` here?
Its inhibition is -20.3% (inactive).

Which inhibition does the source give for `O=C1/C(=C/c2cccs2)SC(=S)N1C1CCS(=O)(=O)C1` (configuration not stated) here?
The inhibition was -16.1% (inactive).

For `Clc1cccc(-c2nc3nc4ccccc4nc3n2Cc2ccco2)c1`, which inhibition is on record?
The inhibition was 75.4% (active).

For `COc1cccc(NC(C)=[N+](C)CCNS(=O)(=O)c2ccc(Cl)cc2)c1`, which inhibition is on record?
Its inhibition is 119% (active).

For `Cn1c(-c2ccc(F)cc2)cnc1SCC(=O)NNC(=O)Cc1ccccc1`, which inhibition is on record?
Its inhibition is 18.3% (inactive).

With `COc1ccc(CCNC(=O)c2nnc(CS(=O)(=O)c3ccccc3)o2)cc1OC` as the molecule, how does the inhibition read?
Its inhibition is 5.82% (inactive).

For `O=C(CCc1ccccc1F)N1CCN(c2ccccc2)CC1`, which inhibition is on record?
Its inhibition is -0.211% (inactive).

Which inhibition does the source give for `Cc1ccc(/C=N/NC(=O)Cn2nc(C)c(Br)c2C)o1` here?
Its inhibition is -6.63% (inactive).

With `CN(C(=O)CC1C(=O)NCCN1Cc1ccc(F)cc1Cl)C1CCCCC1` (configuration not stated) as the molecule, how does the inhibition read?
The inhibition was -14.2% (inactive).

With `O=C(c1n[nH]c2c1CCC2)N1CCCC(Nc2cccc(F)c2)C1` (configuration not stated) as the molecule, how does the inhibition read?
Its inhibition is -2% (inactive).

For `Cc1cc2cc3c(N)[nH]nc3nc2cc1C`, which inhibition is on record?
Its inhibition is 40.9% (active).

For `O=C(CCc1c[nH]c2ccccc12)NCCOc1ccccc1`, which inhibition is on record?
The inhibition was 44.8% (inactive).

With `CCCCC(=O)Nc1ccc2c(c1)OCCO2` as the molecule, how does the inhibition read?
The inhibition was 70.5% (active).

Which inhibition does the source give for `CN(C)CCCN(C(=O)COc1ccccc1)c1nc2c(Cl)cccc2s1` here?
The inhibition was -6.79% (inactive).

With `O=C(Cn1cc(C(=O)c2cccs2)c2ccccc21)NCc1cccs1` as the molecule, how does the inhibition read?
The inhibition was 16.3% (active).

With `CCCSc1nsc(N)n1` as the molecule, how does the inhibition read?
The inhibition was 11% (inactive).

For `Cc1ccc(OS(=O)(=O)c2ccc(-c3csc(C)n3)s2)c(C)c1`, which inhibition is on record?
The inhibition was -11.1% (inactive).

For `COc1ccc(-n2ncc3c(N4CCc5ccccc54)ncnc32)cc1`, which inhibition is on record?
Its inhibition is 105% (active).

Which inhibition does the source give for `COc1cc(CC(=O)N2CCC(n3nccc3NC(=O)C3CC3)CC2)cc(OC)c1OC` here?
Its inhibition is -10.9% (inactive).

For `COCCCNC(=O)CNC(=O)c1nn(-c2ccc(OC)cc2)c(=O)c2ccccc12`, which inhibition is on record?
Its inhibition is -3.74% (inactive).

With `O=C(NCC(=O)N(Cc1cccs1)C(C(=O)NC1CCCCC1)c1ccco1)c1cccs1` (configuration not stated) as the molecule, how does the inhibition read?
Its inhibition is 4.26% (inactive).

Which inhibition does the source give for `N#Cc1ccc(-c2ccc(F)cc2)nc1Sc1ccccc1` here?
Its inhibition is -10% (inactive).

With `CC(=O)c1cc(C#N)c(SCC(=O)C(C)(C)C)nc1C` as the molecule, how does the inhibition read?
Its inhibition is 89.1% (active).

With `O=C1OC(/C=C/c2ccccc2)=NC/1=C/c1ccco1` as the molecule, how does the inhibition read?
Its inhibition is -7.2% (inactive).

For `Cc1cccc(-n2ncc(Cl)c(Cl)c2=O)c1`, which inhibition is on record?
Its inhibition is -17.2% (inactive).

For `N#CC1(NC(=O)COC(=O)CCN=C2NS(=O)(=O)c3ccccc32)CCCCC1`, which inhibition is on record?
Its inhibition is 12.6% (inactive).
